Measurements: PubChem BioAssay (NCI)
Compounds without any hit were thinned out: in the full panel of roughly 79,000, 15% have a hit. The source made the active and inactive calls. No stated cut-off is given here; in the data, active means growth inhibition above about 70%; inactive means the rest.

Legend:
[1] = NCI Yeast Anticancer Drug Screen. Data for the rad52 strain (AID 147);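 further: 0% = growth of vehicle-treated control cultures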; details: S. cerevisiae rad52 mutant growth inhibition, stronger effect = higher value
How it was run: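 Growth of repair-deficient yeast cells was compared between compound-treated and vehicle-treated cultures to give percent inhibition.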

[2] = NCI Yeast Anticancer Drug Screen. Data for the wt1 strain (AID 149);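 further: 0% = growth of vehicle-treated wt1 cultures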; details: S. cerevisiae wt1 strain (SPY 50644) growth inhibition, stronger effect = higher value
How it was run: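 wt1 strain grown with compound or vehicle; inhibition taken from the growth difference.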

[3] = NCI Yeast Anticancer Drug Screen. Data for the rad50EPP+ strain (AID 151);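 further: 0% = growth of vehicle-treated control cultures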; details: S. cerevisiae rad50 mutant strain, stronger effect = higher value
How it was run: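 Measured: growth inhibition of rad50EPP+ yeast. Reference: vehicle-treated controls. Screen uses strains with defined genetic alterations in DNA damage repair or cell cycle control.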

[4] = NCI Yeast Anticancer Drug Screen. Data for the mgt1 strain (AID 153); details: S. cerevisiae mgt1 mutant growth inhibition, stronger effect = higher value
How it was run: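 Compounds were applied to mgt1 mutant yeast, and growth was then compared against vehicle-treated control cultures to give percent inhibition.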

[5] = NCI Yeast Anticancer Drug Screen. Data for the rad50 strain (AID 155);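 further: 0% = growth of vehicle-only cultures of the same strain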; details: S. cerevisiae rad50 strain growth inhibition, stronger effect = higher value
How it was run: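 DNA repair mutant yeast, compound exposure, growth read-out; inhibition is taken relative to vehicle.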

[6] = NCI Yeast Anticancer Drug Screen. Data for the mec2-1 strain (AID 157); details: S. cerevisiae mec2-1 strain, stronger effect = higher value
How it was run: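 Compounds were applied to mec2-1 yeast cells. Their growth was then compared with that of vehicle-treated cultures to give growth inhibition.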

[7] = NCI Yeast Anticancer Drug Screen. Data for the rad14 strain (AID 159);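 further: 0% = growth of vehicle-treated control cultures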; details: S. cerevisiae rad14 strain growth inhibition, stronger effect = higher value
How it was run: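 DNA repair-defective yeast, compound-exposed; % growth inhibition derived by comparison with vehicle-treated controls.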

[8] = NCI Yeast Anticancer Drug Screen. Data for the cln2 rad14 strain (AID 165);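 further: 0% = growth equal to vehicle treated cultures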; details: S. cerevisiae cln2 rad14 strain, stronger effect = higher value
How it was run: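 Strain: cln2 rad14 yeast, altered in cell cycle control and DNA damage repair. Read-out: growth inhibition vs vehicle.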

[9] = NCI Yeast Anticancer Drug Screen. Data for the bub3 strain (AID 167); details: S. cerevisiae bub3 mutant strain, stronger effect = higher value
How it was run: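 In this screen, a yeast mutant lacking normal mitotic checkpoint function is challenged with compound. Relative growth versus vehicle gives the inhibition value.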

[10] = NCI Yeast Anticancer Drug Screen. Data for the wt2 strain (AID 169);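 further: 0% = growth of vehicle-treated yeast cultures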; details: S. cerevisiae wt2 strain growth inhibition, stronger effect = higher value
How it was run: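 Growth of compound-treated yeast is measured and expressed as inhibition relative to vehicle-only controls.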

[11] = NCI Yeast Anticancer Drug Screen. Data for the mlh1 strain (AID 171);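 further: 0% = growth of vehicle-treated control cultures of the same strain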; details: S. cerevisiae mlh1 strain growth inhibition, stronger effect = higher value
How it was run: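 Test agents were incubated with yeast bearing a defined DNA damage repair or cell cycle control alteration; values are growth inhibition normalised to vehicle-treated cultures.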

[12] = NCI Yeast Anticancer Drug Screen. Data for the sgs1 strain (AID 173);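 further: 0% = growth of vehicle-only control cultures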; details: S. cerevisiae sgs1 mutant, stronger effect = higher value
How it was run: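 Strain with an altered DNA repair or cell cycle pathway exposed to compound. Growth then measured. Value = inhibition versus vehicle control.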

[13] = NCI Yeast Anticancer Drug Screen. Data for the mlh1 rad18 strain (AID 175); details: S. cerevisiae mlh1 rad18 strain growth inhibition, stronger effect = higher value
How it was run: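 A repair-deficient yeast strain is exposed to test compound, and growth is scored relative to vehicle-treated controls.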

[14] = NCI Yeast Anticancer Drug Screen. Data for the rad18 strain (AID 177); details: S. cerevisiae rad18 mutant growth inhibition, stronger effect = higher value
How it was run: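 DNA-repair-defective yeast; compound treatment; growth inhibition scored against vehicle.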

[15] = at 5.0 µM (retest, dose inferred, filed as 0.5)
[16] = at 50.0 µM (retest, dose inferred, filed as 5.0)

Measured: growth inhibition

N=C1N=Nc2nc(C3(c4nc5n(c4O)C(=N)N=N5)Cc4ccccc4C3=O)c(O)n21 (stereo not given)
inactive: [1]; at 1.2 µM -1% | [1]; at 3.7 µM 1% | [1]; at 11.0 µM 5% | [1]; at 33.0 µM 18% | [1]; at 100.0 µM 69% | [2]; at 1.2 µM 3% | [2]; at 3.7 µM 7% | [2]; at 11.0 µM 11% | [2]; at 33.0 µM 23% | [2]; at 100.0 µM 67% | [3]; at 1.2 µM -2% | [3]; at 3.7 µM 0% | [3]; at 11.0 µM -1% | [3]; at 33.0 µM -1% | [3]; at 100.0 µM 3% | [4]; at 1.2 µM 5% | [4]; at 3.7 µM 7% | [4]; at 11.0 µM 22% | [5]; at 1.2 µM -9% | [5]; at 3.7 µM 34% | [5]; [15] 4% | [5]; at 11.0 µM -3% | [5]; at 33.0 µM 66% | [5]; [16] 38% | [6]; at 1.2 µM 2% | [6]; at 3.7 µM 4% | [6]; [15] 4% | [6]; at 11.0 µM 12% | [6]; at 33.0 µM 30% | [6]; [16] 28% | [6]; at 50.0 µM 59.1% | [7]; at 1.2 µM 7% | [7]; at 3.7 µM 21% | [7]; at 11.0 µM 48% | [8]; [15] 13% | [8]; [16] 10% | [8]; at 50.0 µM 23.2% | [9]; at 1.2 µM 4% | [9]; at 3.7 µM 6% | [9]; [15] 0% | [9]; at 11.0 µM 9% | [9]; at 33.0 µM 45% | [9]; [16] 42% | [10]; at 1.2 µM 4% | [10]; at 3.7 µM 16% | [10]; at 11.0 µM 11% | [10]; at 33.0 µM 32% | [11]; at 1.2 µM 1% | [11]; at 3.7 µM 5% | [11]; at 11.0 µM 14% | [11]; at 33.0 µM 68% | [12]; at 1.2 µM 4% | [12]; at 3.7 µM 10% | [12]; at 11.0 µM 21% | [13]; [15] -63% | [13]; [16] 57% | [14]; at 1.2 µM 3% | [14]; at 3.7 µM 11% | [14]; at 11.0 µM 23%
active: [4]; at 33.0 µM 90% | [4]; at 100.0 µM 99% | [5]; at 50.0 µM 82.2% | [5]; at 100.0 µM 94% | [6]; at 100.0 µM 87% | [7]; at 33.0 µM 94% | [7]; at 100.0 µM 99% | [9]; at 50.0 µM 85.5% | [9]; at 100.0 µM 86% | [10]; at 100.0 µM 89% | [11]; at 100.0 µM 95% | [12]; at 33.0 µM 74% | [12]; at 100.0 µM 95% | [13]; at 50.0 µM 92.7% | [14]; at 33.0 µM 75% | [14]; at 100.0 µM 96%
